These results are taken from PubChem BioAssay (Tox21).

Structures are written as SMILES. “And” between values parts separate entries of the source, which are not always exact repeats. Equal entries are not always repeated. Results filed as inconclusive are left out. A structure can be active in one record and inactive in another. The source made the active and inactive calls. Calls come from the whole dose curve; as a rule, active = well fitted curve in the direction sought with a large enough effect in the repeat runs; inconclusive = weak or mixed curves; inactive = no such curve, though single readings can be large; an effect the other way counts as inactive or inconclusive.

A short description of assay [1]: Caspase-3/7 induction in HepG2 cells by small molecules, qHTS assay (AID 1346978). Note: nearly all actives have a fitted effect of over 15% in size. Note: potency is the fitted concentration of half-maximal effect. The procedure, abridged: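 Wild-type HepG2 cells, 2,000/well, settled 5 hr at 37 C and 5% CO2, then compound-treated for 17 hr; caspase-3/7 activity read by luminescent Caspase-Glo 3/7 after 30 min at room temperature.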
The target in assay [2] is Cytochrome P450 2D6 (Homo sapiens) (UniProt P10635). In words: Cytochrome P450 Family 2 Subfamily D Member 6 (CYP2D6) small molecule antagonists: luciferase reporter qHTS assay (AID 1671196). For activity change, negative = inhibition: series mostly up to about 120 µM. Note: nearly all actives have a fitted effect of over 50% in size. Note: potency is the fitted concentration of half-maximal effect. An outline of the steps: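 Chemicals tested for interference with CYP2D6 activity; proluciferin substrate, NADPH regeneration, 1 h at room temperature, luminescent detection.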
Cytochrome P450 2D6 (Homo sapiens), sequence (P10635 whole entry, looked up): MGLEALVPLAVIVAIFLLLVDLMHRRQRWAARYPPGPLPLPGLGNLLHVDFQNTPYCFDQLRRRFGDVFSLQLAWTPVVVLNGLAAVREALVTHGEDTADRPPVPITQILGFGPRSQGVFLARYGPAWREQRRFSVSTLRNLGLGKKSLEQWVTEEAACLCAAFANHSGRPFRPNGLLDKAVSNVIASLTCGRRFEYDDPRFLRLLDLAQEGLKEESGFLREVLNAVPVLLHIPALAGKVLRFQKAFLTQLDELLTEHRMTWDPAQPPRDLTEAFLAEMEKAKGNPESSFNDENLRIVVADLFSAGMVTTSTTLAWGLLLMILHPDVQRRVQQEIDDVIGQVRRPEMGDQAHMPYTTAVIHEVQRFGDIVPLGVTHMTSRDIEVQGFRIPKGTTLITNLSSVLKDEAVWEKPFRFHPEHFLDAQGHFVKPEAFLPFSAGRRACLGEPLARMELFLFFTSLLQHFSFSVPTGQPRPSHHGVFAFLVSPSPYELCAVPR
In assay [3] the target is Cytochrome P450 2C19 (Homo sapiens) (UniProt P33261). The experiment in a line: Cytochrome P450 Family 2 Subfamily C Member 19 (CYP2C19) small molecule antagonists: luciferase reporter qHTS assay (AID 1671197). For activity change, negative = inhibition: series mostly up to about 120 µM. Note: nearly all actives have a fitted effect of over 65% in size. Note: potency is the fitted concentration of half-maximal effect. An outline of the steps:
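CYP2C19 P450-Glo, 1536-well qHTS. Cpd + enzyme/proluciferin substrate 10 min RT; + NADPH regen, 37C 1 h; stop with luciferin detection reagent, 20 min RT, luminescence (RLU). Pos ctrl ketoconazole.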

For assay [4], the target named is Cytochrome P450 2C9 (Homo sapiens) (UniProt P11712). In words: Cytochrome P450 Family 2 Subfamily C Member 9 (CYP2C9) small molecule antagonists: luciferase reporter qHTS assay (AID 1671198). For activity change, negative = inhibition: series mostly up to about 120 µM. Note: nearly all actives have a fitted effect of over 50% in size. Note: potency is the fitted concentration of half-maximal effect. An outline of the steps:
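P450-Glo proluciferin substrate with CYP2C9 enzyme; 10 min RT preincubation, then NADPH regeneration 1 h at 37C; luciferin detection reagent 20 min RT, luminescence in relative luminescence units.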

For assay [5], the target named is Cytochrome P450 1A2 (Homo sapiens) (UniProt P05177). The experiment in a line: Cytochrome P450 Family 1 Subfamily A Member 2 (CYP1A2) small molecule antagonists: luciferase reporter qHTS assay (AID 1671199). For activity change, negative = inhibition: series mostly up to about 120 µM. Note: nearly all actives have a fitted effect of over 50% in size. Note: potency is the fitted concentration of half-maximal effect. An outline of the steps: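 Read-out is luminescence from luciferin detection reagent (20 min) proportional to CYP1A2 activity; compounds in DMSO preincubated 10 min with enzyme and proluciferin substrate, then NADPH regeneration solution, 1 h, room temperature.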
Cytochrome P450 1A2 (Homo sapiens), sequence (P05177 whole entry, looked up): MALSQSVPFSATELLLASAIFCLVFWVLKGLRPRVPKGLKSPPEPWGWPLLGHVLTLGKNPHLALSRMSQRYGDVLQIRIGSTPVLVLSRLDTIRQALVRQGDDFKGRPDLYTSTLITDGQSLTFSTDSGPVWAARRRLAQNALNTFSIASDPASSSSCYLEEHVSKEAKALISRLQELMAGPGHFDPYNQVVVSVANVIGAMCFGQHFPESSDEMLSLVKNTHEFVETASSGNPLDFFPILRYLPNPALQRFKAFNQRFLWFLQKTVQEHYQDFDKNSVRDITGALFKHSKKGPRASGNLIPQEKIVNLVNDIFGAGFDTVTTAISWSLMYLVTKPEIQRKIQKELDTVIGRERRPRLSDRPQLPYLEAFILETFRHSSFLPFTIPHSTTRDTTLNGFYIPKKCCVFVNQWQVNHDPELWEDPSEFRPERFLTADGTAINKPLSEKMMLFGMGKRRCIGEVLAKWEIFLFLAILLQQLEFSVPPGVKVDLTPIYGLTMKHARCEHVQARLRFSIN

Assay [6] deals with Voltage-gated inwardly rectifying potassium channel KCNH2 (Homo sapiens) (UniProt Q12809). In words: Human Ether-a-go-go-Related Gene (hERG) channel small molecule antagonists: fluorescence cell-based qHTS assay (AID 1671200).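 For activity change, negative = inhibition: hERG-expressing U2OS cells given a thallium stimulus after FluxOR II dye loading; series mostly up to about 77 µM.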 Note: nearly all actives have a fitted effect of over 50% in size. Note: potency is the fitted concentration of half-maximal effect. An outline of the steps:
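Measured: Tl+ flux via fluorescence (480/540 nm) in hERG-expressing U2OS cells after 1 h dye loading at room temperature.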

The target of assay [7] is Cytochrome P450 3A4 (Homo sapiens) (UniProt P08684). The experiment in a line: Cytochrome P450 Family 3 Subfamily A Member 4 (CYP3A4) small molecule antagonists: luciferase reporter qHTS assay (AID 1671201). For activity change, negative = inhibition: series mostly up to about 120 µM. Note: nearly all actives have a fitted effect of over 50% in size. Note: potency is the fitted concentration of half-maximal effect. The procedure, abridged: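 Setup: enzyme-substrate mix, compound pin transfer, 10 min RT. Reaction: NADPH regeneration solution, 1 h RT. Readout: detection reagent stops turnover, luminescence measured after 20 min, expressed in relative luminescence units.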
Cytochrome P450 3A4 (Homo sapiens), sequence (P08684 whole entry, looked up): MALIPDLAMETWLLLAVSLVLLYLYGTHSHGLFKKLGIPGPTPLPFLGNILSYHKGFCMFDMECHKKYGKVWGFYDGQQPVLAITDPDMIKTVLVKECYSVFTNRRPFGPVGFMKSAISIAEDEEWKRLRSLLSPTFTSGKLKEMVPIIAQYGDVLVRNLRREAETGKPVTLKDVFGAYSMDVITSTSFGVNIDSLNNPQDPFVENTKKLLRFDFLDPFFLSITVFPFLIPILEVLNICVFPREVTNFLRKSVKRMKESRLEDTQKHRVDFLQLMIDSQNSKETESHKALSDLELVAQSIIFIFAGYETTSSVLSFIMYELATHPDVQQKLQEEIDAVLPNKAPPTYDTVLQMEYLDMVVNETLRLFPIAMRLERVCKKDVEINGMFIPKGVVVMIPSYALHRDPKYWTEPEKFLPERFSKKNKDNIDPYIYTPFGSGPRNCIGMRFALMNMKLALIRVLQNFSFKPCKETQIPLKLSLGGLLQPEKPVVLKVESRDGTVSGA

Assay [8] is described as follows: Caspase-3/7 induction in HepG2 cells by small molecules, qHTS cell viability counter screen (AID 1346981). Note: nearly all actives have a fitted effect of over 30% in size. Note: potency is the fitted concentration of half-maximal effect. The procedure, abridged: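 Treatment of HepG2 cells with DMSO-delivered compounds ran 16 hr at 37 C following a 5-hr pre-incubation of 2,000 cells/well. CellTiter-Fluor fluorescence, read after 1 hr, served as the viability measure in a qHTS format.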
The nature of assay [9]: Caspase-3/7 induction in CHO-K1 cells by small molecules, qHTS cell viability counter screen (AID 1346979). Note: nearly all actives have a fitted effect of over 35% in size. Note: potency is the fitted concentration of half-maximal effect. An outline of the steps: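 To flag cytotoxic compounds, treated CHO-K1 wild-type cells were given CellTiter-Fluor at 16hr and read fluorescently after 1hr at 37C; the caspase-3/7 luminescence was measured in these same wells.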
The nature of assay [10]: Caspase-3/7 induction in CHO-K1 cells by small molecules, qHTS assay (AID 1346980). Note: nearly all actives have a fitted effect of over 15% in size. Note: potency is the fitted concentration of half-maximal effect. The procedure, abridged: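 Wild-type CHO-K1 cells exposed to compounds for 17hr at 37 C, 5% CO2. Caspase-3/7 activity then measured by Caspase-Glo 3/7 luminescence after 30min at room temperature.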
The target in assay [11] is Nuclear receptor subfamily 1 group I member 2 (Homo sapiens) (UniProt O75469). The experiment in a line: Human pregnane X receptor (PXR) small molecule agonists, qHTS assay (AID 1346982). Note: nearly all actives have a fitted effect of over 35% in size. Note: potency is the fitted concentration of half-maximal effect. The procedure, abridged:
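Stable HepG2 line reporting PXR-mediated CYP3A4 expression via luciferase. Treatment: 24 hr with compounds in DMSO at 37 C. Detection: ONE-Glo luminescence.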

In assay [12] the target is Nuclear receptor subfamily 1 group I member 2 (Rattus norvegicus) (UniProt Q9R1A7). In words: Rat pregnane X receptor (rPXR) activation by small molecules, qHTS assay (AID 1346983). Note: nearly all actives have a fitted effect of over 20% in size. To be noted: rPXR luciferase reporter cells, One-Glo luminescence, 24 h; max activation: stronger effect = higher value. An outline of the steps: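 Cell-based rPXR activation assay: rPXR cells, 2,000 per well, rested 5hr at 37 C, then exposed to compounds in DMSO for 24 hr at 37 C. Luciferase activity read by One-Glo luminescence after 30 min at room temperature.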
Nuclear receptor subfamily 1 group I member 2 (Rattus norvegicus), sequence (Q9R1A7 whole entry, looked up): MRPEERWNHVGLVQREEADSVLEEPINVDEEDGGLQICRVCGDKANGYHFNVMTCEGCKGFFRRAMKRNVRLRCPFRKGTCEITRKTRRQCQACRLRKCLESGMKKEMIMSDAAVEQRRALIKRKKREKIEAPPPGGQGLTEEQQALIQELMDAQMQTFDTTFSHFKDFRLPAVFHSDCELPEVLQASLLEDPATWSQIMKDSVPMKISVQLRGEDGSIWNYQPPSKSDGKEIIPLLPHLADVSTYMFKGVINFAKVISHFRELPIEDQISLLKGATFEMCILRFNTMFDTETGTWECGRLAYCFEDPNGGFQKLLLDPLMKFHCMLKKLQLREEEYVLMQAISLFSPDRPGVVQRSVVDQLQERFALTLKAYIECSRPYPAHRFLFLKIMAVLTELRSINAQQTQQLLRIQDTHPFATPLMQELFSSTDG

The target of assay [13] is Nuclear receptor subfamily 1 group I member 2 (Homo sapiens) (UniProt O75469). The experiment in a line: CYP3A4 induction through human pregnane X receptor (PXR) by small molecules, qHTS assay (AID 1346984). Note: nearly all actives have a fitted effect of over 40% in size. The procedure, abridged: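 After 24 h at 37C with compound, DPX-2 cells (HepG2, co-transfected PXR response element and CYP3A4 promoter-luciferase) got 3uM final P450-Glo Luciferin-IPA for 3 h; One-Glo luminescence followed.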
Nuclear receptor subfamily 1 group I member 2 (Homo sapiens), sequence (O75469 whole entry, looked up): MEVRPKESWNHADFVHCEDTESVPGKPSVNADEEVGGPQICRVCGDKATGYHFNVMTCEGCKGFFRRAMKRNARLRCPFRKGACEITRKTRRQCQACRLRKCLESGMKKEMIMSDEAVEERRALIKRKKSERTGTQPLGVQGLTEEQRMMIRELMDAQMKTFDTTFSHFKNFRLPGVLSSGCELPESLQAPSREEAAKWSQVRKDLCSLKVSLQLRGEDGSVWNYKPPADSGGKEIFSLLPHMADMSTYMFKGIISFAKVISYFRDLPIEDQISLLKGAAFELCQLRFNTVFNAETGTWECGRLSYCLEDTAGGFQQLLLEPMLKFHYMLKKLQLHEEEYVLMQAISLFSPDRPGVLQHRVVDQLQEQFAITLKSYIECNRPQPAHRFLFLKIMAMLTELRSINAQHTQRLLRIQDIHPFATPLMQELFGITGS

The target is the same in assay [14]. The experiment in a line: Human pregnane X receptor (PXR) activation by small molecules, qHTS assay (AID 1346985). Note: nearly all actives have a fitted effect of over 40% in size. Note: potency is the fitted concentration of half-maximal effect. An outline of the steps: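 DPX-2 cells (HepG2 co-transfected with a PXR response element and a CYP3A4-promoter luciferase construct) were seeded at 2,000 per well, rested 5 hr at 37C, then exposed to DMSO-dissolved compounds for 24 hr. Activation was read as luciferase luminescence.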
% is set by controls: 0 for no effect and ±100 for the full control effect.

Cytochrome P450 2C9 (Homo sapiens), sequence (P11712 whole entry, looked up): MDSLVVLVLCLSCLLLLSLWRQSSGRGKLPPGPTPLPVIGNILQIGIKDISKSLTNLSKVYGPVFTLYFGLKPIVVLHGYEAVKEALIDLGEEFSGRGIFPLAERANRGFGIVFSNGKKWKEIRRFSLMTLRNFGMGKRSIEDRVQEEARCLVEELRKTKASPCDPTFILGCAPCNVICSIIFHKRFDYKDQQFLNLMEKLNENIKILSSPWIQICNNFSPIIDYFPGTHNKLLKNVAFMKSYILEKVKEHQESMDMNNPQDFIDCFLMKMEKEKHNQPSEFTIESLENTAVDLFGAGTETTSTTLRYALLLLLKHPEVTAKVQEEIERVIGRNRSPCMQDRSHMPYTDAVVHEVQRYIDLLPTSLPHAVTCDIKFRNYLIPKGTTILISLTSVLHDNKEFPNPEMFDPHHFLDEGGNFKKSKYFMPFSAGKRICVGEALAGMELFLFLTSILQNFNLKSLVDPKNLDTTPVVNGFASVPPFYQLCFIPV
Voltage-gated inwardly rectifying potassium channel KCNH2 (Homo sapiens), sequence (Q12809 whole entry, looked up): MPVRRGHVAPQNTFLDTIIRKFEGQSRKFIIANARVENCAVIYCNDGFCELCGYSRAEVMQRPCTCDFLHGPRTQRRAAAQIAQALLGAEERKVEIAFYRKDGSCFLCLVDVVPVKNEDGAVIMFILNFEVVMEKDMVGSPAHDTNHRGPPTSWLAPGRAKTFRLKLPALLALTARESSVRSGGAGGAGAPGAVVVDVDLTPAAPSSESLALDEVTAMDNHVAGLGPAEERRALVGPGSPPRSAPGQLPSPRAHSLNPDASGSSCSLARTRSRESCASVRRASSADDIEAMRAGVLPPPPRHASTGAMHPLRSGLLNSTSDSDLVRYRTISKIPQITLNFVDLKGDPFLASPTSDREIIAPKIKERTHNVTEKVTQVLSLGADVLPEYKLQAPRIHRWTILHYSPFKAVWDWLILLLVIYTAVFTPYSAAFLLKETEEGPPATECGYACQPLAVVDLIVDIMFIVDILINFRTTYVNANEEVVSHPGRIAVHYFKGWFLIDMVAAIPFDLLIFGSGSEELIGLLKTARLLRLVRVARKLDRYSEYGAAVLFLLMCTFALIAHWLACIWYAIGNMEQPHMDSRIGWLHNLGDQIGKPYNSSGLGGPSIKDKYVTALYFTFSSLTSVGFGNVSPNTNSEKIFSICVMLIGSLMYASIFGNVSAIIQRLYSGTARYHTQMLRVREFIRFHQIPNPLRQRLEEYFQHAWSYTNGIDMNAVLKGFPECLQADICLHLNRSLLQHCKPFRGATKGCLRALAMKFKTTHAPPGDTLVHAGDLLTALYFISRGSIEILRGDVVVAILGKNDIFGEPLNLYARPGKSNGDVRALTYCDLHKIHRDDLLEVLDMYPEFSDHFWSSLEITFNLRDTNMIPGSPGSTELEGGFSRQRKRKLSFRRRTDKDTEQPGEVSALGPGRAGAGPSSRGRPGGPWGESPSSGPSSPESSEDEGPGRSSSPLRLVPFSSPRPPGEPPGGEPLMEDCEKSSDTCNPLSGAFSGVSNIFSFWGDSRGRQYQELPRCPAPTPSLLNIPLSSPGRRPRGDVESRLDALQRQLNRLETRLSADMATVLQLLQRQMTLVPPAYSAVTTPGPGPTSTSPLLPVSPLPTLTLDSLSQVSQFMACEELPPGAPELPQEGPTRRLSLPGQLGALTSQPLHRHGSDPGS
Cytochrome P450 2C19 (Homo sapiens), sequence (P33261 whole entry, looked up): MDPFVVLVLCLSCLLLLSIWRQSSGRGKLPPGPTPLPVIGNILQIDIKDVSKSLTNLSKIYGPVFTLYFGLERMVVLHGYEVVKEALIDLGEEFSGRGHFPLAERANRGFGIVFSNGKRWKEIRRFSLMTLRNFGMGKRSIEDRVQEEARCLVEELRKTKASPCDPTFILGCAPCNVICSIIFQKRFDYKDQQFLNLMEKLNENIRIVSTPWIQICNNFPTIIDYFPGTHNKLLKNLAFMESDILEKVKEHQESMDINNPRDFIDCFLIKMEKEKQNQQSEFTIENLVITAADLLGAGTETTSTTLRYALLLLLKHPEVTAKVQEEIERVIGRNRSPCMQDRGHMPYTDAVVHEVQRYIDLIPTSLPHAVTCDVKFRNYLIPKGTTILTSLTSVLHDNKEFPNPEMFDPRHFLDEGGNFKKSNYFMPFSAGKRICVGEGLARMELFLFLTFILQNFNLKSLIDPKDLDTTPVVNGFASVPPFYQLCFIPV

As for `Nc1ccc2cc3ccc(N)cc3nc2c1`, the Potency in [1] was 30.6 µM (active) and 29.8 µM (active); in [2] it was 39.9 µM (active); in assay [3], 71 µM (active) and inactive; in [5], 564 nM (active) and 1.82 µM (active); in assay [7], 3.99 µM (active). The Potency entry in assay [4] and in assay [6] was “inactive” throughout.

For the molecule `Clc1ccc(C(Cn2ccnc2)OCc2ccsc2Cl)c(Cl)c1` (stereo unspecified), the Potency entry in assay [1] is “inactive”. Besides, the Potency was 3.47 µM (active) in [2]; 0.347 µM (active) in assay [3]; 0.309 µM (active) in assay [4]; 4.56 µM (active) in [5]; 9.52 µM (active) in [6].

For the molecule `CCOC(=O)N1CCC(=C2c3ccc(Cl)cc3CCc3cccnc32)CC1`, the Potency result in [1] was “inactive”. Also, the Potency in assay [8] was 54.5 µM (active).

Turning to `O=C(O)CCn1c2c(c3ccccc31)C[C@H](NS(=O)(=O)c1ccc(F)cc1)CC2`, the Potency result in assay [1], in assay [8], in assay [2], in [3], in assay [5] and in assay [6] was “inactive” throughout. Further, the Potency in assay [4] is 17.4 µM (active).

In the case of `C[C@@]12C(=O)OC(=O)[C@]1(C)C1CCC2O1`, the Potency in assay [9] is 10.6 µM (active); in assay [10], 23.7 µM (active); in [8], 2.98 µM (active); in assay [11], 1.06 µM (active); in assay [14], 0.794 µM (active). For the same molecule, the max activation in assay [12] is -13% (inactive). Moreover, the Potency entry in [13], in assay [2], in assay [3], in [4], in assay [5] and in assay [6] was “inactive” each time. The Potency entry in assay [7] was “inactive”.

As to `Nc1ncnc2c1ncn2[C@@H]1O[C@H](COP(=O)(O)O)[C@@H](O)[C@H]1O`, the Potency entry in assay [9], in assay [10], in assay [8], in assay [11], in assay [13] and in [14] was “inactive” each time. Besides, the Potency entry in [2], in assay [3], in [4], in assay [6] and in assay [7] was “inactive” throughout. Moreover, the max activation in [12] is -2.61% (inactive).

Turning to `CCCOc1sc(C(=O)N2CCC(c3cc(CN)ccc3F)CC2)c(C)c1Br`, the Potency in assay [1] is 44.5 µM (active); in assay [8], 49.9 µM (active); in assay [2], 18.3 µM (active); in [3], 3.66 µM (active); in assay [4] it was 1.63 µM (active); in assay [5] it was 73 µM (active). Moreover, the Potency is 5.65 µM (active) in assay [6] and 10.3 µM (active) in assay [7]. The Potency entry in [11] is “inactive”.

For the molecule `CN(C)CCOC(c1ccccc1)c1ccccc1` (tested in a mixture with another compound), the Potency entry in [1] and in assay [10] was “inactive” in each case. Further, in [11], the Potency is 61.6 µM (active).

For `CCCCC(CC)COC(=O)c1ccc(O)cc1` (stereo unspecified), the Potency result in assay [1] and in [10] was “inactive” each time. Besides, the Potency was 24.2 µM (active) and 68.6 µM (active) in [11]; 79.4 µM (active) and 22.4 µM (active) in assay [2]; 11.2 µM (active) and 17.8 µM (active) in assay [3]; 31.6 µM (active) and 35.6 µM (active) in [4]; 31.6 µM (active) and 35.6 µM (active) in assay [5]; 70.7 µM (active) in assay [7].

As to `C=CCCCCCCC=C`, the Potency entry in assay [1], in [8] and in [6] was “inactive” throughout.

Consider `CC(C)=C1CC[C@@H](C)CC1=O`, for which the Potency entry in assay [1], in [10], in assay [8], in assay [2], in assay [3] and in [4] was “inactive” in each case. In addition, the Potency result in [6] and in assay [7] was “inactive” in each case.

As for `COc1cc(C(C)C)c2c(c1)S(=O)(=O)N(COc1cc(=O)n3cccc(OCCN4CCCCC4)c3n1)C2=O`, in [1], the caspase activation is 0.878% [at 19 µM] (inactive). Further, the caspase-3/7 activation in [10] was -0.224% [at 19 µM] (inactive). Moreover, the Potency in [11] was 13 µM (active); in assay [7], 0.301 µM (active). Further, in assay [5], the activity change, negative = inhibition was -18.4% [at 23.6 µM] (inactive).

In the case of `CCCCCCOc1cc(C)c(O)c(C)c1C`, the Potency in assay [1] was 49.2 µM (active); in assay [2], 25.5 µM (active); in assay [3], 2.02 µM (active); in assay [4], 25.5 µM (active); in assay [5], 11.4 µM (active); in [7] it was 28.6 µM (active). For the same molecule, the Potency entry in assay [10] is “inactive”.

As to `COc1ccc(-n2nc(CCC(=O)N(C)O)cc2-c2ccc(Cl)cc2)cc1`, the Potency entry in assay [1] and in assay [10] was “inactive” each time. Moreover, the Potency is 29.8 µM (active) in [11], 15.5 µM (active) in [2], 8.71 µM (active) in [3] and 3.89 µM (active) in [4].
